Screening data deposited in PubChem by National Center for Advancing Translational Sciences (NCATS).
This is one part of a sample in which hits are shown more often than they occur.
LmPK inhibitor: blocks Leishmania mexicana pyruvate kinase activity | Q27686 | 0.37% of 290,000 active | AID 1721 | Potency, µM (doses to about 57.5 µM), without a hit: top-dose activity change, negative = inhibition, usual class: inhibitors | purified LmPK, Kinase-Glo ATP luminescence, 1 h; also: potency is read from the fitted curve at half-maximal effect; % is scaled to controls: 0 for no effect and ±100 for the full control effect
Target sequence (Q27686 whole entry, looked up): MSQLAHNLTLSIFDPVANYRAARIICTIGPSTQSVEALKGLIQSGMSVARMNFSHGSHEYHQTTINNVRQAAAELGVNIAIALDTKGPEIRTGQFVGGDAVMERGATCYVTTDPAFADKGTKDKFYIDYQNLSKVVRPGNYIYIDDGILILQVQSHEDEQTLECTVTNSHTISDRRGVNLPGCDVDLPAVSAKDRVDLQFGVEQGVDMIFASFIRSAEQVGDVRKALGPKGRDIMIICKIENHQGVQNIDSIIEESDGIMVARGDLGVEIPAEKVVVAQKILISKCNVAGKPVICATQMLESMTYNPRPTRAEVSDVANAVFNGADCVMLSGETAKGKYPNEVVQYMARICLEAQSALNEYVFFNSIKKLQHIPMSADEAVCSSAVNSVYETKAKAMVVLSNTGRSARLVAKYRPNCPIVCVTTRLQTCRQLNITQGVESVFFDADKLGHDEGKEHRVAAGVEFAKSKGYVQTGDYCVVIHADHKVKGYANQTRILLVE
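Purified LmPK (0.1 nM) converted ADP (0.1 mM) to ATP with PEP (0.5 mM) in imidazole buffer pH 7.2 with KCl and MgCl2, 1 h at room temperature. ATP was read by Kinase-Glo luminescence; data normalized to uninhibited and no-enzyme controls.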
Giardia FBPA inh: Giardia lamblia aldolase inhibition; A8B2U2; purified Giardia FBPA; Potency, µM (titrated, usually from 59.6 µM), for inactives: at the top dose activity, negative = inhibition, usual class: inhibitors; 0.71% of 290,000 active; AID 2451; also: potency is read from the fitted curve at half-maximal effect; % is scaled to controls: 0 for no effect and ±100 for the full control effect; nearly all actives have a fitted effect of over 55% in size
Target sequence (A8B2U2 whole entry, looked up): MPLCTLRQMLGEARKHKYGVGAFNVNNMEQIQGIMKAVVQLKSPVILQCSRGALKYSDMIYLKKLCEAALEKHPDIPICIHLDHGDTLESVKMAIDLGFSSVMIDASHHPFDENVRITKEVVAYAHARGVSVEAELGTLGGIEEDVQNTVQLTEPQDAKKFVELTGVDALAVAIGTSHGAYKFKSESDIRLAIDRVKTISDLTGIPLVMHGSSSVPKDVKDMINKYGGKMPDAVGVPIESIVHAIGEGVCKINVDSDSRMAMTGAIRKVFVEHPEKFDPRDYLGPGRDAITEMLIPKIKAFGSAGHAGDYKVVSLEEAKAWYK
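Giardia FBPA (40 nM reagent) was preincubated 10 min at RT with compound (up to 57.5 uM final), then substrate plus GAPDH/TPI/NAD/arsenate coupling system with diaphorase/resazurin was added; resorufin fluorescence (525/598 nm) was read after 20 min.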
Cycloheximide cs: counter-screen for Shiga toxin inhibitors: cycloheximide protein synthesis inhibition; 12% of 300,000 active; max response, %; cell reporter, cycloheximide protein synthesis inhibition counterscreen; in the data active = max response mostly above about 13%, no sharp cut-off; inactive = mostly below about 14%; also: read at 38.3 µM for the half of the compounds with a filed dose; 0% is about no effect
RE007 growth inh: less growth of the S. pombe RE007 Vpr strain. S. pombe RE007 Vpr strain, BacTiter-Glo ATP luminescence, 24 h. Potency, µM (highest dose often 92.2 µM), without a hit: at the highest dose activity change, negative = less growth, hits mostly inhibitors. 0.21% of 360,000 active; active = well fitted falling curve with a large enough effect; inconclusive = small, poorly fitted or top-dose-only effect; inactive = no such curve, though single readings can be large or run the other way; also: potency is read from the fitted curve at half-maximal effect; % is scaled to controls: 0 for no effect and ±100 for the full control effect; nearly all actives have a fitted effect of over 50% in size
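Fission yeast strain RE007, carrying one chromosomally integrated HIV-1 vpr copy, was seeded at OD 0.01 in PMG+AL medium with 23 nL pinned compound. After 24 h at 30 °C and 99% humidity, viability was read by BacTiter-Glo luminescence.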
TbPYK inhibitor: blocks Trypanosoma brucei pyruvate kinase; TbPYK enzyme, Kinase-Glo Plus ATP luminescence, 45 min; Potency, µM (series often up to 76.8 µM), without a hit: at the highest dose activity, negative = inhibition, actives largely listed as inhibitors; 0.12% of 410,000 active; AID 624173; also: potency is read from the fitted curve at half-maximal effect; % is scaled to controls: 0 for no effect and ±100 for the full control effect; nearly all actives have a fitted effect of over 50% in size
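Screened from lowest to highest concentration, compounds were pinned into TbPYK/substrate mixtures, and ADP (130 uM final) was added. Plates sat at room temperature for 45 min prior to Kinase-Glo Plus detection by luminescence.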
Shiga inhibitor: Shiga toxin inhibition | 9.2% of 290,000 active | inhibition, % at 38.7 µM | Vero cells, Shiga toxin protein synthesis inhibition reporter; in the data active = inhibition mostly above about 28%, no sharp cut-off; inactive = mostly below about 43%; also: 0% is about no effect
Numbers without * were called inactive; ? = inconclusive; . = no result shown; [ ] = another dose, or the depositor's remark. Unless noted, calls follow the shape of the dose curve; as a rule, active = well fitted curve in the direction sought with a large enough effect; inconclusive = small, poorly fitted or top-dose-only effect, or another doubt; inactive = no such curve, though single readings can be large; an effect the other way counts as inactive or inconclusive.

SMILES | LmPK inhibitor | Giardia FBPA inh | Cycloheximide cs | RE007 growth inh | TbPYK inhibitor | Shiga inhibitor
O=C(NCc1ccco1)c1ccc(COc2ccc(Cl)cc2)cc1 | 2.0% | -3.9% | 11.2 | -4.2% | -16.8% | 32.8
O=C(CC1SC(=Nc2ccccc2)N(CCc2c[nH]c3ccccc23)C1=O)Nc1ccccc1F (stereo unspecified) | 5.7% | -5.7% | -2.8 | -3.2% | -4.6% | -3.6
CSc1nnc(-c2ccccc2SC)o1 | -6.4% | -2.1% | 1.5 | -7.2% | -3.0% | 35.6
CN(Cc1cnn(C)c1)Cc1nc(C(c2ccccc2)c2ccccc2)no1 | 2.1% | -0.1% | -2.4 | 3.0% | 3.1% | -3.2
O=C(COn1nnc2ccccc21)N1CCN(Cc2ccccc2)CC1 | 0.3% | -5.6% | 50.0* | -10.0% | -2.3% | 96.1*
N#Cc1cccc(S(=O)(=O)NCCOc2ccccc2F)c1 | . | . | . | -13.5% | -9.5% | .
O=C(Nc1cc2ccc(O)cc2oc1=O)c1ccc(F)cc1 | . | . | . | . | -8.0% | .
Cc1ccc(C(=O)Nc2ccc(O)c(C(=O)O)c2)o1 | -28.3% | -13.3% | -2.0 | 6.8% | ? | -7.5
O=C(/C=C/c1cccc([N+](=O)[O-])c1)NCCSCc1c(Cl)cccc1Cl | 0.0% | -3.5% | -2.1 | 11.6% | -2.9% | -13.2
COc1ccccc1NCC(=O)N/N=C/C=C/c1ccccc1 | -2.0% | -23.8% | 17.1 | 10.0% | 2.8% | 18.0
COc1ccccc1C(=O)Nc1ccc(C(=O)/C=C/c2cccs2)cc1 | 3.5% | -6.5% | 18.0* | -6.4% | 1.4% | 21.7
COC(=O)c1ccc(C(NC(=O)OCc2ccccc2)/C(=C/[C@@H](C)C(=O)N(C)Cc2ccccc2)c2cccnc2)cc1 (stereo partly specified) | . | 1.6% | . | . | . | .
CCOc1ccccc1CNC(=O)c1ccc(Cn2c(SCc3ccccc3)nc3cccnc32)cc1 | . | . | . | . | -5.6% | .
Cc1ccc(C(=O)/C=C\Nc2ccc(C)c(C)c2)cc1 | -1.6% | 17.6% | 99.7* | 7.9% | -2.7% | 108.6*
Cc1ccc(O)c(C(=O)CC(=O)c2cccc(F)c2)c1 | 1.5% | -17.1% | 37.8* | ? | 1.8% | 60.6*
O=C(Nc1ccc(Cl)cc1)O/N=C(\c1ccccc1)c1ccccn1 | -1.2% | -28.8% | 20.5* | -15.0% | -1.6% | 25.4
O=C(Cn1c(-c2ccco2)nc2ccccc21)N1CCCCC1 | 7.0% | -1.6% | 9.0 | -2.3% | 12.1% | -7.9
COCCNC(=O)c1ccc2c3n(nc2c1)-c1ccc(C)cc1CO3 | -9.0% | 4.6% | 59.4* | ? | -3.1% | 134.1*
CC1(C)CC(=O)C2=C(C1)Nc1ccccc1NC2c1nc2ccccc2[nH]1 (stereo unspecified) | 0.3% | ? | 42.0* | -12.1% | 3.0% | 118.3*
Cc1ccn2cc(C(=O)N3CCCC(Nc4ccc(F)cc4)C3)nc2c1 (stereo unspecified) | -2.2% | -3.3% | 8.1 | -26.6% | -2.6% | 22.0
O=C(CNC(=O)c1sc2ccccc2c1Cl)NCc1cccnc1 | -4.5% | . | 6.4 | -21.3% | -9.9% | 16.7
COc1ccccc1CNC(=O)c1ccc(OC(C)C)cc1 | -3.1% | -2.9% | 14.6* | 51.6% | -6.9% | 56.1*
O=C(N/N=C/C(Br)=C/c1ccccc1)c1cccs1 | -3.2% | -5.7% | 63.1* | -4.3% | -8.9% | 122.5*
Cc1ccc(-c2c3c(nc4sc(C(N)=O)c(N)c24)CCC3)cc1 | -0.1% | 0.0% | 29.3* | -14.3% | -2.7% | 95.2
Cc1cc(Oc2cccc3c2S(=O)(=O)N(C2CCCC2)CC(COCc2ccccc2)O3)cc(C)c1C (stereo unspecified) | . | . | . | 3.1% | -0.4% | .
SMILES | LmPK inhibitor | Giardia FBPA inh | Cycloheximide cs | RE007 growth inh | TbPYK inhibitor | Shiga inhibitor
O=C(O)C(c1ccccc1)C(O)c1ccc2c(c1)OCO2 (stereo unspecified) | . | . | . | 1.7% | 0.0% | .
Nc1nc(CSC(=S)N2CCOCC2)nc(Nc2ccc(F)cc2)n1 | 0.8% | -4.6% | 2.6 | -9.3% | 16.9% | 11.7
CC[C@H](C)[C@H](N)C(=O)N[C@@H](CC(N)=O)C(=O)N1CCC[C@H]1C(=O)N[C@H](C(=O)N[C@@H](Cc1ccc(O)cc1)C(=O)N[C@@H](CCCN=C(N)N)C(=O)N[C@@H](CC(C)C)C(=O)N[C@@H](CCCN=C(N)N)C(=O)N[C@@H](Cc1ccc(O)cc1)C(N)=O)[C@@H](C)CC | . | -0.1% | -5.3 | . | . | -3.6
COc1ccc(C(=O)Nc2ccc3c(c2)OCCO3)cc1[N+](=O)[O-] | 0.5% | -0.1% | 17.9* | -8.8% | 1.8% | 30.6*
O=C(c1ccc(F)cc1)c1cnc(Nc2ccccc2)s1 | 6.4% | 6.6% | 23.4* | -15.8% | 3.0% | 75.2*
Cc1cnn(C(=S)NCCc2ccccc2)c1 | 0.5% | -14.4% | 34.5* | -4.9% | -4.9% | 77.4*
N/C(Cc1ccc([N+](=O)[O-])cc1)=N\OC(=O)COc1ccccc1Cl | -0.1% | 3.6% | 1.9 | 6.4% | -24.1% | 13.8
CC(=O)c1cccc(NC(=O)c2cnn(-c3ccccc3)c2C)c1 | 0.7% | ? | 45.1* | -6.7% | -0.1% | 89.9*
COCCn1c(=O)c(C)nc2cnc(N3CCOCC3)nc21 | . | 3.7% | . | . | . | .
CC1CN(CCc2ccccc2)c2nc3c(c(=O)n(CC(N)=O)c(=O)n3C)n2C1 (stereo unspecified) | -2.6% | 1.9% | -1.2 | 2.0% | -9.1% | -7.2
C/C(=N\n1nnnc1Nc1ccccc1)c1ccc(N)cc1 | -4.5% | -0.9% | 26.2* | . | . | 32.7
CCc1c(C)nc(N2CCN(c3ccc(OC)cc3)CC2)[nH]c1=O | 4.8% | -9.3% | -0.4 | -3.1% | -4.6% | 7.3
N[C@H](C(=O)O)c1cccc(O)c1 | . | -2.2% | . | . | . | .
COc1ccc(OCC(=O)NNc2nc3ccccc3s2)cc1 | -1.9% | 0.1% | 43.6* | 5.9% | -6.7% | 76.5*
CN(C)c1ncc2nc(-c3ccc(Cl)cc3)c(=O)n(C[C@H]3CCCO3)c2n1 | . | 3.4% | . | . | . | .
COc1ccc(OCc2cc(C(=O)NC(C)c3nc(C)cs3)no2)c(Cl)c1 (stereo unspecified) | . | . | . | 3.7% | -4.8% | .
CCOC(=O)c1oc2nc3c(cc2c1N)CCCC3 | -26.9% | -8.3% | 50.3* | -2.6% | -3.5% | 77.0*
Cc1ccc(CSc2nc3c([nH]c4ccccc43)c(=O)n2C)cc1 | . | . | . | . | -5.5% | .
CCOc1ccc(OCc2ccc(C(=O)N3CCOCC3)cc2)cc1 | -3.4% | -0.3% | 36.2* | -8.2%[3.69 µM] | . | 44.4*
O=C(Nc1ccccc1-c1nc2ccccc2s1)c1ccc(Br)o1 | -1.5% | 1.2% | 1.9 | -3.0% | 1.0% | -4.8
O=C(CN1C(=O)S/C(=C\C=C\c2ccccc2)C1=O)Nc1ccc(O)cc1 | 5.3% | -0.8% | 71.7* | -19.0% | -0.2% | 65.5*
CC(=O)OCC1OC(C#Cc2ccc(F)cc2F)C=CC1OC(C)=O (stereo unspecified) | . | 0.2%[12.9 µM] | . | . | . | .
Cc1cccc(/C=N/NC(=O)NC23CC4CC(CC(C4)C2)C3)n1 | -3.5% | 12.4% | 19.8* | 3.3% | -0.4% | 32.3
O=C(NC(=S)N1CCCc2ccccc21)c1ccccc1 | 4.1% | -11.2% | 24.7* | -11.7% | -13.0% | 68.7*
